Results taken from PubChem BioAssay (NCI).
This is part of a sample that, as a whole, favours compounds with a hit. Of some 79,000 tested, about 15% had one in any assay. The source made the active and inactive calls. No stated cut-off is given here; in the data, active means growth inhibition above about 70%; inactive means the rest.

Experiment: NCI Yeast Anticancer Drug Screen. Data for the rad50 strain (AID 155);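 further: 0% = growth of vehicle-only cultures of the same strain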
Conditions: S. cerevisiae rad50 strain growth inhibition; at 50.0 µM; active compounds read high
Outline: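 Vehicle-treated cultures provide the reference for the growth inhibition reported for compound-exposed, repair-deficient yeast.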

Compound	growth inhibition
CCCCCCCCCCCCCC/C=C\C(CC(=O)O)C(=O)O (centres undefined)	4.6% (inactive)
O=C1C=C[C@H](O)[C@@]2(CO)O[C@@H]12	5.85% (inactive)
Nc1ncnc2c1ncn2C1OC(CO)C2OC21 (centres undefined)	-12.6% (inactive)
N#C/C(=C\c1ccc(C#N)cc1)C(=O)c1ccccc1	10.5% (inactive)
Cc1cc2c3ccc(C)[n+](C)c3ccc2n1C	-4.3% (inactive)
CCCNS(=O)(=O)c1ccc(Cl)cc1	20.1% (inactive)
CC(=O)N(CCCCCCN(C(C)=O)C(C)=O)C(C)=O	-14.8% (inactive)
ClCc1cccc2c(CCl)cccc12	59.6% (inactive)
Nc1c(O)c(S(=O)(=O)O)c(O)c2c1C(=O)c1ccccc1C2=O	27.4% (inactive)
O=C(O)Cc1ccc(Cl)cc1	22.2% (inactive)
COc1ccc(C(=O)/C(=N/Nc2ccccc2)c2ccc(OC)cc2)cc1	-3.45% (inactive)
O=C1CSc2ccccc2N1	-35% (inactive)
Clc1ccc(-c2noc(/C=C\c3ccccc3)n2)cc1	12.7% (inactive)
CC(=O)N(C)N=Nc1ccc(C)cc1	3.7% (inactive)
CC(=O)C1C(=O)C(=O)N(c2ccc(Cl)c(Cl)c2)C1=O (centres undefined)	-22.1% (inactive)
CCC(=O)Oc1ccc2ccccc2c1	49.4% (inactive)
COC1OC(C(O)C(O)CO)C(O)C(O)C1O (centres undefined)	14.3% (inactive)
CN(C(=S)S(=O)(=O)C12CC3CC(CC(C3)C1)C2)c1ccccc1	28.8% (inactive)
COC1OC(C(COC(C)=O)OC(C)=O)C(OC(C)=O)C(OC(C)=O)C1OC(C)=O (centres undefined)	13.8% (inactive)
